100 compounds from PubChem BioAssay AID434982 (The Scripps Research Institute Molecular Screening Center, 2010) can be followed below.

SMILES strings stand for the structures. Among all 15,000 compounds or so, about 60 (0.4%) were called active. No stated cut-off is given here; in the data, active means activation above about 2.2%; inactive means the rest. What follows is part of a selection rich in actives, with near analogues and random picks from the rest.

The test can be described thus: activates NOTCH signaling in reporter cells (AID 434982). Conditions: NOTCH signaling luciferase reporter cells, luminescence; at 2.5 µM; active compounds read high.
As to `N#C/C(=C\c1cccs1)C(=O)NCCc1c[nH]c2ccccc12`, the activation is 0.42% (inactive). Regarding `CCOC(=O)c1ccc(NC)c(N)c1`, the activation is -0.75% (inactive).

As for `N#Cc1c(-c2ccccc2)c(-c2ccccc2)n[nH]c1=O`, the activation was -0.27% (inactive). The figure for `COC(=O)C(C#N)c1ccc(C(F)(F)F)cc1[N+](=O)[O-]` (stereo not given) is -0.67% (inactive). The figure for `CCOC(=O)C(O)(NC(=O)Nc1ccccc1)C(F)(F)F` (stereo not given) is -0.73% (inactive); for `c1ccc2c(-c3csc(-c4ccc5c(c4)OCCO5)n3)csc2c1` it is -0.45% (inactive). The figure for `O=c1o[nH]c(-c2ccccc2)c1N=Nc1c(F)cccc1Cl` is 0.09% (inactive). Consider `Cc1ccc(S(=O)(=O)NC(=O)NNc2ncnc3scc(-c4ccccc4)c23)cc1`, for which the activation is -0.88% (inactive). The same measure for `CC(=O)N1c2ccccc2C=Cc2ccccc21`: -5.39% (inactive). The figure for `O=C1Nc2ccccc2C12NNC(=S)NN2` is -0.45% (inactive); for `Cc1noc(C)c1C(=O)c1c(C)[nH]n(-c2ccccc2)c1=O` it is 0.14% (inactive); for `O=C(O)c1ccccc1Nc1ccccc1F` it is -0.29% (inactive). The same measure for `CNC(=S)NNC(=O)CSc1cccs1`: 1.08% (inactive). For the compound `CC(=O)Nc1ccc(NC(=O)c2cc(C)ccc2[N+](=O)[O-])c(C)c1`, the activation was -0.09% (inactive). The figure for `O=C(O)C#Cc1cccc2ccccc12` is -0.45% (inactive); for `CSc1ccc(Br)cc1` it is 0.1% (inactive); for `COc1cc(NC(=O)c2ncc(C(F)(F)F)cc2Cl)c(C(=O)O)cc1OC` it is -0.4% (inactive). The figure for `CN(C)/C=C1/C(=O)NN=C1CSc1ccc(Cl)cc1` is -0.25% (inactive); for `CN(NS(=O)(=O)c1ccc(C(F)(F)F)cc1)c1cnn(C)c(=O)c1Cl` it is -0.2% (inactive).

Take `Cc1nnsc1C(=O)NN(C)c1ccc([N+](=O)[O-])cn1`: the activation was -0.31% (inactive).

In the case of `COc1ccc(Cc2nc(C(C)(C)C)cs2)cc1`, the activation was 0.28% (inactive). The figure for `NC(=O)C1CCN(CC(O)CSc2ccc(F)cc2)CC1` (stereo not given) is -5.86% (inactive). The figure for `O=C(Cc1cc(F)cc(F)c1)n1nccc1-c1cccs1` is -0.68% (inactive); for `CCCCc1c(O)cc(-c2ccccc2)n(Cc2ccccc2)c1=O` it is -0.19% (inactive); for `CS(=O)(=O)c1csc(C(=O)NCc2cccnc2)c1Cl` it is -0.31% (inactive). The same measure for `COC(OC)c1ccc(C#N)c(SCC(=O)Nc2ccc(C(F)(F)F)cc2)n1`: -0.25% (inactive); for `O=C(Sc1ccccc1)c1ccc(C(F)(F)F)cc1`: -0.46% (inactive). With `O=C(O)CC1(CC(=O)Nc2ccccc2-n2cccn2)CCCCC1`, the activation was -0.3% (inactive).

Regarding `CCN=C(NCC)Nc1ccc(Cl)cc1`, the activation was -0.99% (inactive). As for `Nc1nc(C23CC4CC(CC(C4)C2)C3)cs1`, the activation was -0.6% (inactive). As to `COc1cccc(/C=C2\SC(=S)C(N)C2=O)c1OC` (stereo not given), the activation is 0.34% (inactive).

As for `Cc1nc(-c2ncc(-c3ccccc3)o2)c(C(F)(F)F)o1`, the activation was -4.8% (inactive). The figure for `CCCC1NC(=O)NC(C)=C1C(=O)OCC` (stereo not given) is -0.61% (inactive); for `COC(=O)c1ccc2snnc2c1` it is -0.29% (inactive); for `Cc1c(S(=O)(=O)N2CCOCC2)ccc(Cl)c1F` it is -1.27% (inactive). The figure for `Cc1c(NC(=S)Nc2ccccc2)c(=O)n(-c2ccccc2)n1C` is -0.19% (inactive); for `COC(=O)c1c(C(=O)OC)c2n(c1C)CCS2` it is 3.54% (active); for `COc1ccc2cc(/C(C)=N/OC(=O)Nc3ccccc3)ccc2c1` it is 0.13% (inactive). The figure for `COC(=O)c1ccc(S(=O)(=O)NNC(=O)c2cn3cc(C(F)(F)F)cc(Cl)c3n2)n1C` is 3.18% (active). For `Cc1cccc(Cl)c1NC(=S)NCCNC(=O)OC(C)(C)C`, the activation is -0.1% (inactive). The figure for `O=C(N/N=C/c1cccs1)C(=O)Nc1ccc(Cl)c(Cl)c1` is -0.5% (inactive); for `O=S(=O)(Oc1ncccc1C(F)(F)F)c1cccc(F)c1` it is -0.36% (inactive). The same measure for `CSC(=CC(=O)c1cccs1)SC`: -0.45% (inactive). In the case of `CCCN(CCC)S(=O)(=O)c1ccc(C(=O)Oc2c(C)cccc2OC)cc1`, the activation is 0.36% (inactive). As to `Cc1cc(C)nc(NC(=S)c2ccc(NC(=O)/C=C/C(=O)O)cc2)n1`, the activation was -0.56% (inactive). The figure for `N#Cc1ccc(-c2csc(COc3ccccc3Cl)n2)cc1` is 0.49% (inactive); for `CC(=O)N1C=CC(c2c[nH]c3ccccc23)C=C1` it is -0.43% (inactive); for `O=S(=O)(c1ccc(Cl)cc1)n1nccc1/C=C/c1cccs1` it is 0.05% (inactive). Take `COC(=O)C1=C(NNc2ncc(Cl)cc2C(F)(F)F)CSC1`: the activation is -0.05% (inactive).

For `Cc1ccc(CSC(=N)N)cc1`, the activation is 0.1% (inactive). With `Cn1nccc1NC(=O)CC(CC(=O)O)c1ccccc1` (stereo not given), the activation was 0.57% (inactive). The figure for `Cc1ccc(S(=O)(=O)NNC(=O)CCc2nc(-c3ccc(Cl)cc3)no2)cc1` is 0.6% (inactive); for `COC(=O)c1scc(S(=O)(=O)Cc2ccco2)c1N/N=C(\C#N)S(=O)(=O)C(C)C` it is 0.15% (inactive). The figure for `c1ccc(-c2nsc(N3CCNCC3)n2)cc1` is 0.94% (inactive); for `CCOC(=O)c1cc(CC)sc1NC(=O)c1cccnc1Oc1ccccc1` it is 0.22% (inactive); for `N#C/C=C/c1ccc(C(F)(F)F)cc1[N+](=O)[O-]` it is -0.41% (inactive). The same measure for `O=C(O)CC(CC(=O)Nc1cc(C(F)(F)F)ccc1N1CCOCC1)c1ccccc1` (stereo not given): -0.05% (inactive). For `CC(=O)/C(=C\N(C)C)c1ncccc1[N+](=O)[O-]`, the activation is 0% (inactive). `Cn1c(SCC(=O)c2ccc(Cl)cc2)nnc1-c1cnccc1C(F)(F)F`: the activation was -0.25% (inactive). The same measure for `CC(C)(C)c1csc(Sc2ccc([N+](=O)[O-])cc2[N+](=O)[O-])n1`: -0.69% (inactive). The same measure for `CCOC(=O)C(=CNc1cc(C(F)(F)F)ccc1NCc1ccccc1)C(=O)OCC`: -0.25% (inactive). The figure for `NNC(=O)c1csc(-c2ccc(C(F)(F)F)cn2)n1` is -0.19% (inactive); for `CSc1sc(C(=O)Nc2cccc(Cl)c2)c(-c2cccs2)c1C#N` it is -0.76% (inactive); for `Fc1ccc(NC(=S)N2CCN=C2Nc2ccc(F)cc2)cc1` it is -1.11% (inactive). `CCOC(=O)CC(=O)CSc1nnc(N)s1`: the activation was 0% (inactive).

On to `CS(=O)(=O)Nc1ccc(/C(N)=N/OC(=O)c2cccs2)cc1`, for which the activation is -0.39% (inactive). The same measure for `O=S(=O)(Oc1ccc(Cl)c(Cl)c1)c1c(Cl)sc(Cl)c1Br`: -0.59% (inactive). The figure for `N#Cc1nccnc1N1CCN(C(=O)c2ccccc2)CC1` is -0.2% (inactive); for `O=C(/C(=N\N=C\c1ccc2c(c1)OCO2)c1ccccc1)c1ccccc1` it is -0.24% (inactive). The figure for `Cn1cnc(S(=O)(=O)Nc2ccc3[nH]ccc3c2)c1` is -0.46% (inactive); for `COc1cccc(/C=N/NC(=S)Nc2cc(C(F)(F)F)cc(C(F)(F)F)c2)c1O` it is -0.66% (inactive); for `CCOC(=O)c1sc(SCCS(=O)(=O)c2ccc(Cl)cc2)c(C#N)c1-c1ccccc1` it is -0.58% (inactive).

With `CCOC(=O)/C(C#N)=C/N=C(N/N=C/c1cccs1)SC`, the activation is -0.19% (inactive). Regarding `Cc1cc(C(=O)NCCNS(=O)(=O)c2ccc(Cl)cc2)c(C)o1`, the activation was -0.14% (inactive). The same measure for `O=C(Cc1cccc2ccccc12)NNC(=O)Nc1ccc(Cl)cc1`: -0.03% (inactive); for `N#C/C(=C\C=C\c1ccccc1)c1nc2ccccc2[nH]1`: -5.39% (inactive). The figure for `O=C(CN1C(=O)/C(=C/c2ccccc2Cl)N=C1c1ccccc1)c1ccccc1` is -0.14% (inactive); for `N#Cc1c(-c2cccs2)cc(-c2cccs2)nc1N` it is -0.55% (inactive); for `Cc1nc2ccccn2c1C(=O)N/N=C/c1cn(-c2ccccc2)nc1-c1cccs1` it is -0.2% (inactive). As for `Cc1ccc(NC(C(=O)O)c2ccccc2)cc1` (stereo not given), the activation was -0.61% (inactive). The figure for `CC(=O)Nc1ccc(F)cc1F` is 3.83% (active). The figure for `CCOC(=O)Cc1cnc(NN=C2C3CC4CC(C3)CC2C4)s1` is -0.83% (inactive); for `O=C(NC(=O)C1CCN(c2ncccc2[N+](=O)[O-])CC1)Nc1ccc(Cl)cc1` it is 0.44% (inactive).

Take `N/C(Cc1cccs1)=N\OC(=O)c1ccccc1`: the activation is -0.76% (inactive). The figure for `O=C(Nc1ccc(Cl)cc1)c1csc(COc2ccc3nonc3c2)n1` is -0.05% (inactive); for `COC(=O)c1cc(OC)c(OC)cc1NC(=O)CSc1ccc(Cl)cc1` it is -0.78% (inactive); for `FC(F)(F)c1cc(-c2ccc(Br)cc2)n[nH]1` it is 0.22% (inactive). Regarding `CC1CN(c2ccc(NC(=S)NCc3cccs3)cc2)CC(C)O1` (stereo not given), the activation was -0.73% (inactive). With `COC(=O)c1sc(SC)c(-c2ccn[nH]2)c1C`, the activation is 0.4% (inactive).

`COc1ccc(CCNC(=O)c2ccccc2-c2ccccc2C(=O)O)cc1OC`: the activation was -0.75% (inactive). The figure for `NNC(=O)c1cc(OCC(F)(F)F)nc(OCC(F)(F)F)c1` is -0.48% (inactive); for `Cc1nc2c(ncn2-c2ccccc2)c(=O)n1NC(=O)CN1CCCC1` it is -4.07% (inactive).

As for `COC(=O)c1ccccc1NC(=O)c1ccc(Oc2cc(Cl)cc(Cl)c2)o1`, the activation is -0.31% (inactive).

For the compound `Cc1onc(-c2ccccc2Cl)c1NC(=O)N1c2ccc(F)cc2CCC1C` (stereo not given), the activation was -0.44% (inactive). The same measure for `N#C/C(=C\c1cccn1S(=O)(=O)c1ccccc1)C(=O)c1ccccc1`: 0.09% (inactive).

As to `CCOC(=O)/C=C(/Nc1ccccc1SC)c1ccccc1`, the activation was -0.36% (inactive). The same measure for `COC(=O)c1sccc1S(=O)(=O)Nc1ccccc1Sc1ncnc2c(C)csc12`: -0.68% (inactive). On to `Cc1oc(C(C)(C)C)cc1C(=O)NC1Cc2ccccc2C1`, for which the activation was -0.44% (inactive). The figure for `COCCCN/C(SCc1c(F)cccc1Cl)=C(\C#N)C(N)=O` is 0.49% (inactive). `CCOC(=O)C(=CNc1ccc2n[nH]nc2c1)C(=O)OCC`: the activation was -0.78% (inactive).
